These results are taken from the OligoGym collection.
Note: reference of the scale not given here.

The target in one assay is KRBA1. Put plainly: pooled miR-30 sensor sort-seq; sequence = guide strand. The settings on record: shRNA.
Regarding TTGTCTGCTGTCCAGTTCCTGG, the sensor-assay potency score (higher = more potent) was -1.35. The same measure, in the same setting: the result for TCTTCCATGTCCAAGCTCCAGG reads -1.05; that for TTGTCGGCAGTTTTGATGGGGA, -0.192; that for TTCACTGTGTGATCTGTGGGGT, 0.493. Same read-out and setting: the result for ATTTGATTGAATCTGAGCCAAG reads -1.53; that for TTGGCTGCAACTCTGGGTCTTC, -0.346; that for TAGAGGACAGCAGCTGCTGGGA, -1.32. TTTGTCGGCAGTTTTGATGGGG yielded a sensor-assay potency score (higher = more potent) of 0.519. Sequence TCTGAGACCTAGAGTCTCCTGG registered a sensor-assay potency score (higher = more potent) of -0.0756. TCTCCAAACAAGAACTCTGGGA registered a sensor-assay potency score (higher = more potent) of -0.424.

TTCTCCAGCTGAGAAACCGGGC returned a sensor-assay potency score (higher = more potent) of -0.802. The same measure, in the same setting: the value for TTCTTCACTGTGTGATCTGTGG was -0.539.

For the next assay, the target named is KRBA2. The assay is described as above. The following applies: shRNA.
For the sequence TTGAGCTCATGAACAACCTGGT, the sensor-assay potency score (higher = more potent) is 0.411. TTGCTGTTGTAACTTTTGCTTT had a sensor-assay potency score (higher = more potent) of -1.09. Sequence TATAAGACAATAACTTCTTTGG came in with a sensor-assay potency score (higher = more potent) of -0.185. In the case of TGAACTTGAACTCACCATCGGC, the sensor-assay potency score (higher = more potent) turned out to be 0.0582. Sequence TAAGACAATAACTTCTTTGGTG came in with a sensor-assay potency score (higher = more potent) of 0.507.

Turning to TTGCTTTCTACTAACTTTGTTA, the sensor-assay potency score (higher = more potent) stood at 0.0117. Still for that read-out and setting: the result for TAACAAGACACTGACCACCTCA reads 0.174; that for TGTGTCTCTGTAGCAATCCTTT, -1.24; that for ATTGAGCTCATGAACAACCTGG, -0.217. TTTAGCTTCTTTAACTTCCTTT: the sensor-assay potency score (higher = more potent) was 0.674.

A further assay has as its target KRCC1. The assay is described as above. The following applies: shRNA.
Consider TTTCTTAGAGACTACATCTCGG, for which the sensor-assay potency score (higher = more potent) was -0.234. The same measure, in the same setting: the result for TTCTTGTTGATTAAAGTTCAGG reads -0.822. Still for that read-out and setting: the value for TTATCTGAGGAGAAGTGCTTGT was 0.253. Still for that read-out and setting: the value for TTTTTCTGAGAAACAGTCCCTC was -0.167; that for TTTCTGTACTGACATGTACGGT was -0.751. Consider TTGATGAGTACTGGTACTGTTA, for which the sensor-assay potency score (higher = more potent) was -0.491.

Regarding TTCTTAGAGACTACATCTCGGC, the sensor-assay potency score (higher = more potent) was -0.216. Consider TTCTCTTATGCTTAGACCGCTC, for which the sensor-assay potency score (higher = more potent) was -0.386. On the same count and under the same terms, the value for TTAGAGACTACATCTCGGCTTT was 0.863; that for TTGTTGATTAAAGTTCAGGGGT was -0.113; that for TTCTGTACTGACATGTACGGTT was -0.0449. TTAACCTCTCCTTTGTACCCAC had a sensor-assay potency score (higher = more potent) of -0.366.

For the next assay, the target named is KRI1. The description is as above. The following applies: shRNA.
On to TTCTGCAGCAAACTGGAGCCGC, for which the sensor-assay potency score (higher = more potent) is -0.837. TTCTTCAACAAGGAGAGCGTTT registered a sensor-assay potency score (higher = more potent) of -0.767.

As to TTGAGCTCTTCCTGCTTCTTTG, the sensor-assay potency score (higher = more potent) was -1.32. The same measure, in the same setting: the value for TTTGTAAAAGTCCCGCTCCTGC was -0.976.
